Measurements as given in PubChem BioAssay (NCI).
This is part of a sample that, as a whole, favours compounds with a hit. Of some 79,000 tested, about 15% had one in any assay. The source made the active and inactive calls. Cut-off read from the data, not from the text of the source: active = growth inhibition above about 70%; inactive = the rest.

Key:
[1] = NCI Yeast Anticancer Drug Screen. Data for the rad50 strain (AID 155);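 note: 0% = growth of vehicle-only cultures of the same strain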; conditions: S. cerevisiae rad50 strain growth inhibition, stronger effect = higher value
In short: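 Relative growth inhibition (compound vs vehicle) was measured in yeast with a defined repair-gene alteration.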

[2] = NCI Yeast Anticancer Drug Screen. Data for the mec2-1 strain (AID 157); conditions: S. cerevisiae mec2-1 strain, stronger effect = higher value
In short: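 Growth inhibition is read against vehicle-treated controls after compound exposure of the mec2-1 yeast strain, which is defective in DNA damage repair or cell cycle control.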

[3] = NCI Yeast Anticancer Drug Screen. Data for the sgs1 mgt1 strain (AID 161);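 note: 0% = growth of cultures given vehicle only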; conditions: S. cerevisiae sgs1 mgt1 strain, stronger effect = higher value
In short: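 This yeast growth screen uses a strain with defined DNA-repair lesions; compound-treated growth is compared with vehicle-treated growth.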

[4] = NCI Yeast Anticancer Drug Screen. Data for the cln2 rad14 strain (AID 165);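 note: 0% = growth equal to vehicle treated cultures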; conditions: S. cerevisiae cln2 rad14 strain, stronger effect = higher value
In short: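 Growth inhibition, relative to vehicle-treated controls, is the read-out. The test organism is a yeast strain with defined genetic alterations, cln2 rad14.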

[5] = NCI Yeast Anticancer Drug Screen. Data for the bub3 strain (AID 167); conditions: S. cerevisiae bub3 mutant strain, stronger effect = higher value
In short: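 Screening used yeast with an engineered genetic alteration affecting cell cycle control. Compound-exposed cultures were compared with vehicle cultures, and reduced growth was taken as inhibition.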

[6] = NCI Yeast Anticancer Drug Screen. Data for the mlh1 rad18 strain (AID 175); conditions: S. cerevisiae mlh1 rad18 strain growth inhibition, stronger effect = higher value
In short: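 Cells of a genetically altered yeast strain, deficient in DNA damage repair, were treated with compound. Their growth was then compared with that of vehicle-treated cultures to give inhibition.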

[7] = at 5.0 µM (retest, dose inferred, filed as 0.5)
[8] = at 50.0 µM (retest, dose inferred, filed as 5.0)

Measured: growth inhibition

COC(=O)/C=N/O
inactive: [1]; [7] -17% | [1]; [8] 7% | [1]; at 50.0 µM -19.4% | [2]; [7] -9% | [2]; [8] -6% | [2]; at 50.0 µM -6.9% | [3]; [7] -5% | [3]; [8] -4% | [3]; at 50.0 µM 8.85% | [4]; [7] 7% | [4]; [8] -1% | [4]; at 50.0 µM 0.85% | [5]; [7] -19% | [5]; [8] -1% | [5]; at 50.0 µM -14.9% | [6]; [7] -2% | [6]; [8] -6% | [6]; at 50.0 µM 36.3%

c1ccc(-n2ncc3ccc4cccn4c32)cc1
inactive: [1]; [7] -4% | [1]; [8] -2% | [1]; at 50.0 µM 63.9% | [2]; [7] 3% | [2]; [8] 9% | [2]; at 50.0 µM 38.1% | [3]; [7] -15% | [3]; [8] 40% | [3]; at 50.0 µM 55% | [4]; [7] -13% | [4]; [8] 25% | [4]; at 50.0 µM 13.1% | [5]; [7] 17% | [5]; [8] 16% | [6]; [7] 12% | [6]; [8] 40% | [6]; at 50.0 µM 47.7%
active: [5]; at 50.0 µM 91.3%

O=[N+]([O-])c1cc(I)cc(/C=N/NS(=O)(=O)c2ccc(F)cc2)c1O
active: [1]; at 50.0 µM 84.2% | [2]; at 50.0 µM 77.7% | [3]; at 50.0 µM 89.5% | [4]; at 50.0 µM 77.8% | [6]; at 50.0 µM 93%
inactive: [1]; [7] 16% | [1]; [8] 36% | [2]; [7] 12% | [2]; [8] 31% | [3]; [7] 19% | [3]; [8] 47% | [4]; [7] 0% | [4]; [8] 15% | [5]; [7] 3% | [5]; [8] 17% | [5]; at 50.0 µM 53% | [6]; [7] 17% | [6]; [8] 45%

Nc1nccc2c1ncn2C1C=C(CO)C(O)C1O (stereo not drawn)
active: [2]; [8] 90% | [3]; [8] 80% | [5]; [8] 94% | [6]; [8] 89%
inactive: [1]; [7] 15% | [1]; [8] 67% | [1]; at 50.0 µM 38.5% | [2]; [7] 3% | [2]; at 50.0 µM 45.4% | [3]; [7] 6% | [3]; at 50.0 µM 54.5% | [4]; [7] 0% | [4]; [8] 26% | [4]; at 50.0 µM 57.5% | [5]; [7] 21% | [5]; at 50.0 µM 57.1% | [6]; [7] 18% | [6]; at 50.0 µM -8.5%

CC(=O)NC1CCCCC1CC1CCCCC1 (stereo not drawn)
inactive: [1]; [7] -146% | [1]; [8] -23% | [1]; at 50.0 µM 19.2% | [2]; [7] -48% | [2]; [8] -44% | [2]; at 50.0 µM 20.1% | [3]; [7] -63% | [3]; [8] -32% | [3]; at 50.0 µM 35.8% | [4]; [7] -57% | [4]; [8] -52% | [5]; [7] -68% | [5]; [8] -49% | [5]; at 50.0 µM 24% | [6]; [7] -125% | [6]; [8] -138% | [6]; at 50.0 µM 16.9%
active: [4]; at 50.0 µM 79.2%

O=[N+]([O-])c1ccccc1C1CN=NN1c1ccccc1 (stereo not drawn)
inactive: [1]; [7] -9% | [1]; [8] 47% | [1]; at 50.0 µM -0.9% | [2]; [7] -2% | [2]; [8] 25% | [2]; at 50.0 µM 17.9% | [3]; [7] -1% | [3]; [8] 33% | [3]; at 50.0 µM 38.2% | [4]; [7] -14% | [4]; [8] 32% | [4]; at 50.0 µM -11.3% | [5]; [7] -3% | [5]; [8] 61% | [6]; [7] 0% | [6]; [8] 37% | [6]; at 50.0 µM 24.9%
active: [5]; at 50.0 µM 85.5%
